Data: PubChem BioAssay (NCI)
Values joined by “and” are separate entries in the source; they are usually repeats but may differ in a detail not shown here. Identical values can stand only once. The panel holds about 79,000 compounds, 15% with a hit somewhere; the sample as a whole holds those more often. A number with no mark means an inactive call. Active and inactive are the calls of the source. Rule as the data show it: active = growth inhibition above about 70%; inactive = the rest.

Legend:
[1] = NCI Yeast Anticancer Drug Screen. Data for the rad50 strain (AID 155);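 also: 0% = growth of vehicle-only cultures of the same strain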; details: S. cerevisiae rad50 strain growth inhibition; at 50.0 µM; hits give high values
Procedure, shortened: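 DNA repair mutant yeast, compound exposure, growth read-out; inhibition is taken relative to vehicle.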

[2] = NCI Yeast Anticancer Drug Screen. Data for the mec2-1 strain (AID 157); details: S. cerevisiae mec2-1 strain, at 50.0 µM, hits give high values
Procedure, shortened: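 Each compound was tested on mec2-1 yeast, a strain altered in DNA damage repair or cell cycle control. Growth inhibition is reported relative to vehicle.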

[3] = NCI Yeast Anticancer Drug Screen. Data for the sgs1 mgt1 strain (AID 161);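 also: 0% = growth of cultures given vehicle only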; details: S. cerevisiae sgs1 mgt1 strain, at 50.0 µM, hits give high values
Procedure, shortened: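 Read-out: growth inhibition vs vehicle controls. Cells: mutant yeast strain deficient in DNA damage repair.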

[4] = NCI Yeast Anticancer Drug Screen. Data for the cln2 rad14 strain (AID 165);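 also: 0% = growth equal to vehicle treated cultures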; details: S. cerevisiae cln2 rad14 strain, at 50.0 µM, hits give high values
Procedure, shortened: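 Test compounds were added to cln2 rad14 yeast cultures; inhibition of growth was then determined by comparison with vehicle treatment.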

[5] = NCI Yeast Anticancer Drug Screen. Data for the bub3 strain (AID 167); details: S. cerevisiae bub3 mutant strain, at 50.0 µM, hits give high values
Procedure, shortened: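 In this screen, a yeast mutant lacking normal mitotic checkpoint function is challenged with compound. Relative growth versus vehicle gives the inhibition value.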

[6] = NCI Yeast Anticancer Drug Screen. Data for the mlh1 rad18 strain (AID 175); details: S. cerevisiae mlh1 rad18 strain growth inhibition; at 50.0 µM; hits give high values
Procedure, shortened: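 Inhibition values reflect reduced growth of mutant yeast versus vehicle-treated controls following compound exposure; the mutations affect DNA damage repair.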

| Structure (SMILES) | growth inhibition [1] | growth inhibition [2] | growth inhibition [3] | growth inhibition [4] | growth inhibition [5] | growth inhibition [6] |
| --- | --- | --- | --- | --- | --- | --- |
| CC(=O)OCC1OC(CCC#N)C(OC(C)=O)C(OC(C)=O)C1OC(C)=O (stereo unspecified) | 10.7% and 1.7% | 15.5% and 14.2% | 17.4% and 2.35% | -12% and -1.35% | 9.3% and -4.05% | 13.6% and 11.3% |
| C/C(C=O)=C\c1ccc(N(C)C)cc1 | -36.5% and 5% | -21.8% and 2.5% | -20.6% and -13.9% | -44.8% and 13.2% | 16.5% and 8.5% | -4.45% and 13.6% |
| C[S+](C)C | -5.65% and -0.05% | -7.25% and -2.1% | -2.9% and -2% | 9.1% and -10% | 4.4% and -7.1% | -18.4% and 12.5% |
| COC(=O)NC1C(=O)OC(C2OC2(C)C)C1(C)C (stereo unspecified) | -4% and -2.5% | -22.9% and -12.8% | -5.3% and -32.8% | 4.35% and -7.9% | -17.1% and -31.4% | -6.15% and -27.4% |
| CC1(c2cccs2)NC(=O)NC1=O (stereo unspecified) | 19.6% and 3.7% | -6.2% and 9.05% | 6.25% and 6.1% | -41% and 2.3% | 0.95% and 8.8% | 7.1% and -3.55% |
| COc1nc2c(c(=O)n1C)NC(C(O)C(O)CO)C=N2 (stereo unspecified) | -34.7% and -26.7% | -20.6% and -33.5% | -23.8% and -25.8% | -5.05% and 8.25% | -14.8% and -15.7% | -23.4% and -17.4% |
| CCCCCCCCCCCCCCCC[N+](C)(C)CCOC(C)=O | 99.2% (active) and 99% (active) | 99.5% (active) | 99.5% (active) | 98.9% (active) and 98.8% (active) | 99.2% (active) and 99.3% (active) | 99.5% (active) and 99.4% (active) |
| Nc1ccc(S(=O)(=O)Nc2cnc3ccccc3n2)cc1 | -11.1% and -2.05% | -1.95% and -1.25% | 2.25% and -5.9% | -20.2% and -30.1% | -11.2% and -10.6% | -4.45% and -6.45% |
| CCOC(=O)CNC(=O)C(Cc1ccccc1)NC(=O)c1ccccc1N (stereo unspecified) | 14% and 12.7% | -1.7% and -2.6% | -0.1% and 9.95% | -5.4% and -6.3% | 8.7% and 4.45% | 7.25% and 4.15% |
| CC(=O)OC1OC(C)C(OC(C)=O)C(OC(C)=O)C1OC(C)=O (stereo unspecified) | 6.8% and 1.65% | -4.1% and 1.8% | -5.85% and 11.7% | -0.15% and 4.05% | 4.5% and -4.2% | -15.6% and 10.3% |
| C/C=C(\C)c1cc(=O)c2c(C)cc3c(c2o1)C(=O)c1c(O)c(C2CC(C)(N(C)C)C(O)C(C)O2)cc(C2CC(N(C)C)C(O)C(C)O2)c1C3=O (stereo unspecified) | 1.95% and 21.3% | -16% and 10.7% | 14.6% and 17.4% | 3.4% and 25.8% | 8.2% and 9.4% | -5.8% and 10.2% |
